Measured values from PubChem BioAssay.
Activity calls are given as the source filed them.

Legend:
Albumin (Bos taurus) = Albumin (Bos taurus) (UniProt P02769); test: bovine serum albumin binders on microarray, profiling panel, artefact control for SMM control protein annotation, biochemical, small-molecule microarray, Alexa647 label, 635/667 nm fluorescence (AID 1118); details: BSA-A647 binding, fluorescence 635 nm, higher = more signal;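 note: score merges 667 nm emission intensity and signal-to-noise per printed compound spot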
[1] = small-molecule microarray binders of probe aXIP, primary screen, biochemical, NeuroSMM set, 635/667 nm fluorescence (AID 1119); details: higher = more signal, called active from +8 up or from −8 down;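 note: probe is the protein aXip251-270 applied at 1 µg/mL to compound-printed slides; binding of probe to printed compounds measured as 667 nm fluorescence plus signal to noise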
[2] = small-molecule binders of probe aNOTCH3, primary screen, biochemical, small-molecule microarray, 635/667 nm fluorescence (AID 1120); details: higher = more signal;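 note: probe is a biotin-tagged antibody raised against NOTCH3 rather than NOTCH3 protein; score merges spot fluorescence near 667 nm with spot signal to noise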
[3] = small-molecule binders of probe aNOTCH2, primary screen, biochemical, small-molecule microarray, 635/667 nm fluorescence (AID 1121); details: higher = more signal;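 note: score merges feature fluorescence read at 667 nm with its signal to noise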
[4] = target: Carbonic anhydrase 2 (Homo sapiens) (UniProt P00918); test: CAII small-molecule binders, profiling panel, biochemical, small-molecule microarray, Alexa647-labelled CAII (AID 1122); details: CAII-A647 binding fluorescence, higher = more signal
[5] = COS7 lysate on small-molecule microarray, probe aHis, 635 nm (AID 1123); details: COS7 cell lysate, fluorescence, higher = more signal;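 note: z-score combines 667nm fluorescence intensity with signal-to-noise per printed compound spot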
[6] = compound binding in COS7 lysate, probe aLAP1, primary screen, cell lysate, small-molecule microarray (AID 1124); details: probe aLAP1, fluorescence, higher = more signal;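 note: lysate comes from COS7 cells expressing LAP1 and is applied at 0.3 µg/mL; score merges spot fluorescence near 667 nm with signal-to-noise over triplicate slides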
Sam68 (KHDRBS1) = test: Sam68 small-molecule binders, primary screen, biochemical, small-molecule microarray, 635 nm fluorescence (AID 1125); details: small-molecule microarray binding, higher = more signal;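 note: score merges 667 nm channel intensity with signal to noise over triplicate slides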
[7] = tested on: Chordin-like protein 2 (CHRDL2); test: CHRDL2 small-molecule binders, primary screen, biochemical, small-molecule microarray, 635 nm fluorescence (AID 1126); details: small-molecule microarray binding, fluorescence 635 nm; higher = more signal;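 note: printed compound slides probed with Chrdl2 protein at 4 µg/mL for 1 h at 4 C; score merges 667 nm emission intensity with signal to noise over three replicate slides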
[8] = target: Concanavalin-A (Canavalia ensiformis) (UniProt P02866); test: ConA small-molecule binders, primary screen, artefact control for SMM control protein annotation, biochemical, small-molecule microarray, Alexa647 label, 635 nm (AID 1127); details: ConA-A647 binding fluorescence, higher = more signal;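 note: z combines 667 nm emission intensity with signal-to-noise across three replicate slides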
Chain of Concanavalin-A (Canavalia ensiformis) (P02866 whole entry, looked up): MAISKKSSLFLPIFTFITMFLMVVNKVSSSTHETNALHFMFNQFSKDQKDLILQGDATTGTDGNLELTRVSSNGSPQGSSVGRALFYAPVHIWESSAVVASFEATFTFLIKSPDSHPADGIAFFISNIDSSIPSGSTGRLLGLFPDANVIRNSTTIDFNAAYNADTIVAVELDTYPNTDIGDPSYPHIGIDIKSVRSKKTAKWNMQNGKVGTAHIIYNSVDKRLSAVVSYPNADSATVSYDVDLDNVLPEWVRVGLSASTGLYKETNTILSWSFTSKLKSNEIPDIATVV

Chain of Albumin (Bos taurus) (P02769 whole entry, looked up): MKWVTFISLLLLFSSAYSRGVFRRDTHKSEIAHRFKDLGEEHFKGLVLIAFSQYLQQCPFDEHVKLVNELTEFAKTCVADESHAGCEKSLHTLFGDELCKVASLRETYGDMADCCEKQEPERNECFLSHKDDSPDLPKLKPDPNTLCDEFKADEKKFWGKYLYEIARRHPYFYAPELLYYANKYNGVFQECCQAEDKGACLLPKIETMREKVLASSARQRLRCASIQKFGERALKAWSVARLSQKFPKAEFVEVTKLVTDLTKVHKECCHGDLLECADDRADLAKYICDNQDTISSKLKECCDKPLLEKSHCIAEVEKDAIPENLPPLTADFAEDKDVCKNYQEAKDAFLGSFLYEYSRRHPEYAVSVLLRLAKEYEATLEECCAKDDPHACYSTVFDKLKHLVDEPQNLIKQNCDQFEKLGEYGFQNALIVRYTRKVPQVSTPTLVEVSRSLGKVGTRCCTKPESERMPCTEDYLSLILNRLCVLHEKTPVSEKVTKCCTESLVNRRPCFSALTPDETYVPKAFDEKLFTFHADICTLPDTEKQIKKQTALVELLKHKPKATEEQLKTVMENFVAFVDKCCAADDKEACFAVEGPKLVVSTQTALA

## O=C/C=C/c1ccc(Cl)cc1
Albumin (Bos taurus)
  composite z-score: -1.04
[1]
  composite Z-score: 0.411 (inactive)
[2]
  composite z-score: -0.186
[3]
  composite z-score: -0.127
[4]
  composite z-score: -0.457
[5]
  composite z-score: -0.267
[6]
  composite z-score: -0.565
Sam68 (KHDRBS1)
  composite z-score: -1.01
[7]
  composite z-score: 0.0502
[8]
  composite z-score: -0.184

## O=c1cccc(CCc2ccccc2)o1
Albumin (Bos taurus)
  composite z-score: -0.284
[1]
  composite Z-score: 0.338 (inactive)
[2]
  composite z-score: -0.301
[3]
  composite z-score: -0.0986
[4]
  composite z-score: 0.731
[5]
  composite z-score: 0.89
[6]
  composite z-score: -0.397
Sam68 (KHDRBS1)
  composite z-score: 0.854
[7]
  composite z-score: 0.146
[8]
  composite z-score: 0.283

## CN1C(=O)C2C(C1=O)C1C=C(CCCO)C2C(c2cccs2)N1C (stereo not given)
Albumin (Bos taurus)
  composite z-score: 0.565
[1]
  composite Z-score: 0.654 (inactive)
[2]
  composite z-score: -0.154
[3]
  composite z-score: -0.231
[4]
  composite z-score: 0.779
[5]
  composite z-score: 0.138
[6]
  composite z-score: 1.62
Sam68 (KHDRBS1)
  composite z-score: -0.27
[7]
  composite z-score: -0.0999
[8]
  composite z-score: -0.774

## CN1CCC(CCCO)=CC1c1ccc(CN2CCCC2)cc1 (stereo not given)
Albumin (Bos taurus)
  composite z-score: -0.225
[1]
  composite Z-score: -0.554 (inactive)
[2]
  composite z-score: 0.29
[3]
  composite z-score: 0.0088
[4]
  composite z-score: 0.665
[5]
  composite z-score: 1.46
[6]
  composite z-score: 0.714
Sam68 (KHDRBS1)
  composite z-score: 1.32
[7]
  composite z-score: 1.5
[8]
  composite z-score: 0.776

## Cc1ccc([C@H]2C(C(=O)O)=C[C@@H](C)N2S(=O)(=O)c2ccc(C)cc2)cc1
Albumin (Bos taurus)
  composite z-score: 0.892
[1]
  composite Z-score: 0.24 (inactive)
[2]
  composite z-score: -0.0918
[3]
  composite z-score: 0.069
[4]
  composite z-score: 0.866
[5]
  composite z-score: 2.6
[6]
  composite z-score: 0.166
Sam68 (KHDRBS1)
  composite z-score: 0.821
[7]
  composite z-score: -1.55
[8]
  composite z-score: -0.72

## CCOC(=O)C1=CCC(c2ccc([N+](=O)[O-])cc2)N(S(=O)(=O)c2ccc(C)cc2)C1 (stereo not given)
Albumin (Bos taurus)
  composite z-score: 0.261
[1]
  composite Z-score: 0.448 (inactive)
[2]
  composite z-score: 0.0351
[3]
  composite z-score: -0.0439
[4]
  composite z-score: 0.408
[5]
  composite z-score: 1.12
[6]
  composite z-score: 0.279
Sam68 (KHDRBS1)
  composite z-score: 0.377
[7]
  composite z-score: -0.0439
[8]
  composite z-score: 0.666

## Cc1ccc(S[C@]2(C(=O)NCc3ccccc3)CC(=O)N(Cc3ccccc3Cl)[C@@H]2c2ccc(CO)cc2I)cc1
Albumin (Bos taurus)
  composite z-score: 0.451
[1]
  composite Z-score: -0.422 (inactive)
[2]
  composite z-score: -0.275
[3]
  composite z-score: -0.198
[4]
  composite z-score: 0.721
[5]
  composite z-score: 0.616
[6]
  composite z-score: 0.198
Sam68 (KHDRBS1)
  composite z-score: -0.414
[7]
  composite z-score: -1.03
[8]
  composite z-score: -0.139

## CCOC(=O)C[C@H]1[C@H](OC(=O)c2ccc(-c3ccccc3)cc2)[C@@H](NC(=O)c2ccc3ccccc3c2)c2cc(OCCCO)ccc2N1C(=O)Cc1ccc(OC)cc1
Albumin (Bos taurus)
  composite z-score: 0.605
[1]
  composite Z-score: -0.608 (inactive)
[2]
  composite z-score: -0.063
[3]
  composite z-score: -0.11
[4]
  composite z-score: -0.0752
[5]
  composite z-score: 0.484
[6]
  composite z-score: 0.188
Sam68 (KHDRBS1)
  composite z-score: 0.41
[7]
  composite z-score: -0.887
[8]
  composite z-score: -0.101

## COCCOC(=O)N1C(=O)[C@@]2(c3cc(C#CCNC(N)=O)ccc31)[C@H](c1ccc(O)cc1)N1[C@H](c3ccccc3)[C@H](c3ccccc3)OC(=O)[C@H]1[C@@H]2C(=O)NC[C@H](O)c1ccccc1
Albumin (Bos taurus)
  composite z-score: -0.302
[1]
  composite Z-score: 0.297 (inactive)
[2]
  composite z-score: 0.108
[3]
  composite z-score: -0.0165
[4]
  composite z-score: 0.044
[5]
  composite z-score: 0.956
[6]
  composite z-score: 0.608
Sam68 (KHDRBS1)
  composite z-score: 1.13
[7]
  composite z-score: 1.38
[8]
  composite z-score: 1.16

## CC(C)C(O)C1C=CC2C(=O)N(c3ccccc3)C(=O)C2N1Nc1ccc(C#N)cc1 (stereo not given)
Albumin (Bos taurus)
  composite z-score: 1.03
[1]
  composite Z-score: 2.09 (inactive)
[2]
  composite z-score: 0.276
[3]
  composite z-score: 0.0883
[4]
  composite z-score: 0.842
[5]
  composite z-score: 2.73
[6]
  composite z-score: 0.997
Sam68 (KHDRBS1)
  composite z-score: 1.26
[7]
  composite z-score: -0.387
[8]
  composite z-score: 1.19

## C=CC[C@@H](OC(=O)Nc1ccc(OC)cc1)c1ccc(O)c2ccccc12
Albumin (Bos taurus)
  composite z-score: 0.32
[1]
  composite Z-score: 0.786 (inactive)
[2]
  composite z-score: 0.278
[3]
  composite z-score: -0.133
[4]
  composite z-score: 0.349
[5]
  composite z-score: 1.53
[6]
  composite z-score: -0.09
Sam68 (KHDRBS1)
  composite z-score: 1.3
[7]
  composite z-score: 1.34
[8]
  composite z-score: 0.913

## CCCN1C(=O)[C@@]2(CCC(=O)OC(C)(C)C)N=C(c3ccc(OCCCO)cc3)O[C@H]2c2ccccc21
Albumin (Bos taurus)
  composite z-score: 0.556
[1]
  composite Z-score: 0.548 (inactive)
[2]
  composite z-score: 0.0225
[3]
  composite z-score: -0.0633
[4]
  composite z-score: 0.376
[5]
  composite z-score: 1.69
[6]
  composite z-score: 0.0436
Sam68 (KHDRBS1)
  composite z-score: 1.31
[7]
  composite z-score: 0.345
[8]
  composite z-score: 0.958

## CCOC(=O)C[C@H]1[C@H](OC(=O)c2ccccc2-c2ccccc2)[C@@H](NC(=O)c2ccc3ccccc3c2)c2cc(OCCCO)ccc2N1C(=O)c1ccc2ccccc2n1
Albumin (Bos taurus)
  composite z-score: 0.43
[1]
  composite Z-score: -0.666 (inactive)
[2]
  composite z-score: 0.172
[3]
  composite z-score: -0.14
[4]
  composite z-score: 0.124
[5]
  composite z-score: 0.806
[6]
  composite z-score: -0.106
Sam68 (KHDRBS1)
  composite z-score: 0.744
[7]
  composite z-score: -0.0077
[8]
  composite z-score: 0.406

## CC(C)(C)OC(=O)CC[C@@]1(C(=O)O)N=C(c2ccc(OCCCO)cc2)O[C@@H]1c1ccccc1N=[N+]=[N-]
Albumin (Bos taurus)
  composite z-score: 0.933
[1]
  composite Z-score: 0.0589 (inactive)
[2]
  composite z-score: 0.39
[3]
  composite z-score: 0.0309
[4]
  composite z-score: 0.72
[5]
  composite z-score: 1.27
[6]
  composite z-score: 0.298
Sam68 (KHDRBS1)
  composite z-score: 1.12
[7]
  composite z-score: -0.734
[8]
  composite z-score: 0.648

## C=C(CCCC)/C(=C/C[C@H](OC(C)=O)c1ccc(CO)o1)c1cnc2ccccc2c1
Albumin (Bos taurus)
  composite z-score: 0.475
[1]
  composite Z-score: -1.16 (inactive)
[2]
  composite z-score: 0.0282
[3]
  composite z-score: -0.14
[4]
  composite z-score: 0.73
[5]
  composite z-score: 0.612
[6]
  composite z-score: -0.193
Sam68 (KHDRBS1)
  composite z-score: 1.05
[7]
  composite z-score: 0.968
[8]
  composite z-score: 0.931

## C=C(COC)C(=O)CC[C@H](OC(C)=O)c1cccc(OCCO)c1
Albumin (Bos taurus)
  composite z-score: -0.768
[1]
  composite Z-score: 0.157 (inactive)
[2]
  composite z-score: -0.165
[3]
  composite z-score: -0.154
[4]
  composite z-score: 0.358
[5]
  composite z-score: 0.451
[6]
  composite z-score: 0.775
Sam68 (KHDRBS1)
  composite z-score: 0.151
[7]
  composite z-score: -0.298
[8]
  composite z-score: -0.935

## CCOC(=O)C1=CC[C@@H](c2ccccc2)N(S(=O)(=O)c2ccc(C)cc2)[C@H]1C(=O)OCC
Albumin (Bos taurus)
  composite z-score: 0.744
[1]
  composite Z-score: 0.615 (inactive)
[2]
  composite z-score: 0.421
[3]
  composite z-score: 0.144
[4]
  composite z-score: 0.413
[5]
  composite z-score: 1.22
[6]
  composite z-score: 0.748
Sam68 (KHDRBS1)
  composite z-score: 1.12
[7]
  composite z-score: -0.361
[8]
  composite z-score: -0.515

## C=CC[C@@]1(C(=O)NCC(O)CO)N=C(c2ccc(OCCCO)cc2)O[C@@H]1c1ccccc1N=[N+]=[N-] (stereo not given in full)
Albumin (Bos taurus)
  composite z-score: 1.04
[1]
  composite Z-score: 0.338 (inactive)
[2]
  composite z-score: 0.266
[3]
  composite z-score: 0.0007
[4]
  composite z-score: 0.778
[5]
  composite z-score: 3.7
[6]
  composite z-score: 1.02
Sam68 (KHDRBS1)
  composite z-score: 0.931
[7]
  composite z-score: -0.982
[8]
  composite z-score: 0.97

## O=C1O[C@@H](c2ccccc2)[C@@H](c2ccccc2)N2[C@@H](c3ccccc3OCCO)[C@]3(C(=O)Nc4ccc(C#CC5(O)CCCCCC5)cc43)[C@@H](C(=O)Nc3nc4ccccc4s3)[C@H]12
Albumin (Bos taurus)
  composite z-score: 0.663
[1]
  composite Z-score: -0.0544 (inactive)
[2]
  composite z-score: 0.283
[3]
  composite z-score: -0.0904
[4]
  composite z-score: 0.453
[5]
  composite z-score: 1
[6]
  composite z-score: 0.246
Sam68 (KHDRBS1)
  composite z-score: 1.02
[7]
  composite z-score: 0.784
[8]
  composite z-score: 0.723

## O=C1N(CCS(=O)(=O)c2ccccc2)Cc2ccccc2C[C@]12N=C(c1ccc(OCCCO)cc1)O[C@@H]2c1ccccc1
Albumin (Bos taurus)
  composite z-score: -0.591
[1]
  composite Z-score: 0.339 (inactive)
[2]
  composite z-score: 0.567
[3]
  composite z-score: 0.189
[4]
  composite z-score: 0.396
[5]
  composite z-score: 3.41
[6]
  composite z-score: 1.17
Sam68 (KHDRBS1)
  composite z-score: 1.13
[7]
  composite z-score: 1.17
[8]
  composite z-score: 1.12

## COc1ccc([Si](C)(C)[C@@H]2[C@@H](CC(=O)N(CCO)Cc3ccccc3)O[C@]3(C(=O)N(C)c4ccccc43)[C@H]2C)cc1
Albumin (Bos taurus)
  composite z-score: 0.751
[1]
  composite Z-score: 0.26 (inactive)
[2]
  composite z-score: 0.0964
[3]
  composite z-score: 0.0022
[4]
  composite z-score: 0.516
[5]
  composite z-score: 0.855
[6]
  composite z-score: 0.0123
Sam68 (KHDRBS1)
  composite z-score: 1.31
[7]
  composite z-score: 1.43
[8]
  composite z-score: 1.12
